Sampled rows, rich in hits. Any-hit rate of the full collection: about 4.7%.
HSF-1 act: HSF-1 activators, primary screen, NIH3T3-HGL cells, MG132 stress, luminescence, single point | 1.7% of 300,000 active | AID 504408, 2011 | NIH3T3-HGL HSF-1 luciferase reporter, 8 h; 100% = twice DMSO control signal | activation, % at 9 µM;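 active means mean replicate activation of at least 50% with a set share of replicates each reaching 50%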
TWEAK Fn14 block: inhibitors of TWEAK-Fn14 signaling, primary screen, luciferase reporter cells, uHTS. TWEAK-stimulated Fn14 reporter cells, luciferase luminescence, 8 h. inhibition, % at 10 µM. 2% of 360,000 active; in the data active means inhibition above about 50%
HSP90 refold inh: HSP90 inhibitors, primary screen, cell lysate, luminescence; inhibition, % at 5.6 µM; Rabbit reticulocyte lysate, luciferase refolding luminescence, 3 h; 0.91% of 290,000 active; Heat shock protein HSP 90 (rabbit reticulocyte lysate; luciferase refolding);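 active means inhibition above the screen-wide mean plus 3 SD, computed separately per campaign, cut at about 16% in these data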;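 further: inhibitors lower the luminescence because luciferase stays unfolded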
EBV LMP1 NFkB: EBV LMP1-driven NF-kappaB luciferase reporter inhibitors, primary screen, cell-based, luminescence, single point; LMP1-induced NF-kappaB luciferase reporter cells; inhibition, % at 12.5 µM; 0.69% of 350,000 active; AID 504558, 2011; in the data active means inhibition above about 41%
HSF1 inh: HSF1 inhibitors in luciferase reporter cells, primary screen, cell-based, NIH3T3, luminescence. NIH3T3-HGL HSE-luciferase, MG132-induced, luminescence 8 h; stronger effect = lower value. activity change, negative = inhibition, % at 7.5 µM (by protocol). 0.77% of 300,000 active;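 active means more than half of replicate wells show activity change below -50%, luminescence cut by over half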;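 further: luciferase reports HSF-1 transcriptional activity via heat shock element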
TROY NFkB inh: inhibitors of TROY-driven NF-kB signaling, primary screen, Q293 LMP1-TROYcd cells, NF-kB luciferase, uHTS; Q293 LMP1-TROYcd NF-kB luciferase reporter, 4 h; 0.98% of 360,000 active; inhibition, % at 10 µM;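 active means compounds whose plate-normalised and pattern-corrected inhibition of the luciferase reporter signal at the single screening dose is 50% or more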
HSP90 inh confirm: HSP90 inhibitors, confirmation, cell lysate, luminescence; shares compounds with HSP90 refold inh; rabbit reticulocyte lysate, luciferase refolding luminescence, 3 h; inhibition, % at 5.9 µM; 64% of 2,300 active; in the data active means inhibition above about 18%
FLuc counter: firefly luciferase inhibitors, HSP90 counter-screen, confirmation, artefact control for HSP90 inhibitor project, biochemical, luminescence, triplicate; purified native firefly luciferase; shares compounds with HSP90 refold inh; 48% of 2,300 active; inhibition, % at 5.9 µM; AID 1847, 2009;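 active means inhibition above the mean inhibition of all tested sample wells plus 3 SD, cut at about 10% in these data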
Target sequence (P08659 whole entry, looked up): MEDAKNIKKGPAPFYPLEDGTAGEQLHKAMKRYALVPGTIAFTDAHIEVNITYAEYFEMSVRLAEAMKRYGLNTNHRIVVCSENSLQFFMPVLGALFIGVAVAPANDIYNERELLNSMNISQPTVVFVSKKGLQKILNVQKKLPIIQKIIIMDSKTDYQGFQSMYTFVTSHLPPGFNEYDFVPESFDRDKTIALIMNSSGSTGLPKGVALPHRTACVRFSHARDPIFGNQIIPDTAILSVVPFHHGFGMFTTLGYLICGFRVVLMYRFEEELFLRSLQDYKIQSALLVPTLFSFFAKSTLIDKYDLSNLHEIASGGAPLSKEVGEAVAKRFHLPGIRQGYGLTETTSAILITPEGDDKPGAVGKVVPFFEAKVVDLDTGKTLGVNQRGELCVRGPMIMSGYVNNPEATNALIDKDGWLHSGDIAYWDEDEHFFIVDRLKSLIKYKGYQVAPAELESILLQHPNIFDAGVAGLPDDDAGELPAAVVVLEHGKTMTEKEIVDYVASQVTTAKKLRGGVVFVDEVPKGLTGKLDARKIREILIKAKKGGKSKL
Each line names hits and unclear results; the compound was inactive in the other large screens (follow-up assays come after a bar, where shown).

CCC(C)[C@H](NC(=O)N1CCCCCC1)C(=O)O (stereo not given in full)	none
Cc1c(C(=O)/C=C/c2ccccc2F)c2cc(O)ccc2n1C	none (no result: HSF-1 act, HSP90 refold inh, HSF1 inh)
N#CCCN(Cc1cccnc1)CN1C(=O)c2ccccc2C1=O	none (no result: HSF-1 act, HSP90 refold inh, HSF1 inh)
COc1cccc(NC(=O)CN2CCC(NC(=O)c3ccccc3C)CC2)c1	none (no result: HSF-1 act, HSP90 refold inh, HSF1 inh)
COc1ccc(-c2nc3ccc(Cl)cn3c2Cc2ccc(C)cc2)cc1OC	none (no result: HSF-1 act, HSP90 refold inh, EBV LMP1 NFkB, HSF1 inh)
Cc1ccc(-c2onc3ccc(C4OCCO4)cc23)cc1	HSP90 refold inh 35 | HSP90 inh confirm inactive | FLuc counter inactive
CCn1nccc1C(=O)Nc1cc(Cl)ccc1Cl	none
CCOc1ccc(OCc2cccc(C(=O)N3CCCC3)c2)cc1	HSP90 refold inh 21, EBV LMP1 NFkB 54, HSF1 inh -51 | HSP90 inh confirm 30 | FLuc counter 26
OC(c1ccc(Cl)c(F)c1)c1ncc(-c2cccc(C(F)(F)F)c2)[nH]1 (stereo not given)	none (no result: HSF-1 act, HSP90 refold inh, EBV LMP1 NFkB, HSF1 inh)
COc1ccc(-c2cc3nnc(-c4ccccc4)nc3s2)cc1	TWEAK Fn14 block 71.7, HSP90 refold inh 21.3, TROY NFkB inh 63.4 | HSP90 inh confirm 44.5 | FLuc counter 43.5
O=C(NC(=O)c1ccccc1O)c1ccc2c(c1)CCO2	TWEAK Fn14 block 53.8, HSP90 refold inh 19.1 | HSP90 inh confirm 24.3 | FLuc counter inactive
CC1(C(=O)NCc2ccccn2)CCN1C(=O)Cc1ccc(Cl)cc1Cl (stereo not given)	none (no result: HSF-1 act, HSP90 refold inh, EBV LMP1 NFkB, HSF1 inh)
CC1(C(=O)NCc2ccccc2)CCC(=O)N1C1CC1 (stereo not given)	none (no result: HSF-1 act, HSP90 refold inh, EBV LMP1 NFkB, HSF1 inh)
Cc1c(C(=O)O)cccc1-c1ccc(/C=C2\SC(=O)NC2=O)o1	HSP90 refold inh 29 | HSP90 inh confirm 39 | FLuc counter 17
C/C(=N\NC(=O)c1ccoc1C)c1ccccc1	HSP90 refold inh 20 (no result: EBV LMP1 NFkB) | HSP90 inh confirm inactive | FLuc counter inactive
CCCc1cc(=O)oc2cc(OCC(=O)NCC3CCC(C(=O)O)CC3)ccc12 (stereo not given)	HSP90 refold inh 25 | HSP90 inh confirm inactive | FLuc counter inactive
Cc1c(-c2ccccc2)oc2c(C(=O)N3CCN(c4ccc([N+](=O)[O-])cc4)CC3)cccc2c1=O	TWEAK Fn14 block 75, HSP90 refold inh 21 | HSP90 inh confirm inactive | FLuc counter inactive
COc1ccc(/C=N/Nc2nc3ccccc3s2)cc1O	TWEAK Fn14 block 74, HSP90 refold inh 22, TROY NFkB inh 60 | HSP90 inh confirm 55 | FLuc counter 49
CN(C)c1ccc(C2Nc3cccc4cccc(c34)N2)cc1	HSP90 refold inh 41.6 | HSP90 inh confirm 37.1 | FLuc counter inactive
COc1ccc(OC)c(/C(C)=N/Nc2ccc(C(=O)O)cc2)c1	HSP90 refold inh 36 | HSP90 inh confirm 25 | FLuc counter 33
O=C(N1CCOCC1)C12CC3CC(C1)CC(C(=O)N1CCOCC1)(C3)C2	none
Cc1nc(NC(=O)c2ccco2)sc1-c1csc(Nc2ccc(Cl)cc2)n1	HSP90 refold inh 19 | HSP90 inh confirm inactive | FLuc counter inactive
O=C(CSc1nnc(-c2ccc(Br)cc2)o1)Nc1cccc2ccccc12	none (no result: HSF-1 act, HSF1 inh)
CC(NC(=O)COc1cccnc1[N+](=O)[O-])c1ccc(F)cc1 (stereo not given)	HSP90 refold inh 30.4 | HSP90 inh confirm inactive | FLuc counter inactive
CC(=O)c1ccccc1OCCCN1CCCCC1	HSP90 refold inh 28.2 | HSP90 inh confirm inactive | FLuc counter inactive
O=C(NCCc1nnc2ccc(NCc3ccc(Cl)cc3)nn12)c1ccccc1	HSP90 refold inh 20.0 | HSP90 inh confirm inactive | FLuc counter inactive
O=C(NCc1ccc(F)cc1)c1cc(C2CCCCN2S(=O)(=O)Cc2ccccc2)on1 (stereo not given)	none (no result: HSF-1 act, HSP90 refold inh, EBV LMP1 NFkB, HSF1 inh)
COCCCOc1ccnc(CS(=O)c2nc3ccccc3[nH]2)c1C (stereo not given)	none
c1ccc(-c2noc(-c3ccncc3)n2)nc1	HSP90 refold inh 18 | HSP90 inh confirm 18 | FLuc counter inactive
CCOC(=O)C1(C)CCCN1C(=O)c1cccc2ccccc12 (stereo not given)	none (no result: HSF-1 act, HSP90 refold inh, EBV LMP1 NFkB, HSF1 inh)
Cc1cccc(CNC(=O)c2sc(=O)n(Cc3c(C)cccc3C)c2C)c1	none (no result: HSF-1 act, HSP90 refold inh, EBV LMP1 NFkB, HSF1 inh)
Nc1ncnc2c1ccn2[C@H]1CN(Cc2ccc(Cl)cc2)C[C@@H](CO)O1	none (no result: HSF-1 act, HSP90 refold inh, EBV LMP1 NFkB, HSF1 inh)
O=C(NCc1cccs1)C1CCCCC1	HSP90 refold inh 26 | HSP90 inh confirm inactive | FLuc counter inactive
Cc1ccc(C(=O)Nc2ccc3c(c2)OCCO3)c(Cl)c1	TWEAK Fn14 block 89.5, HSP90 refold inh 58.8, EBV LMP1 NFkB 46.6 | HSP90 inh confirm 75.3 | FLuc counter 67.6
COC(=O)c1ccc(COc2ccc3c(C)c(C)c(=O)oc3c2)o1	HSP90 refold inh 18 | HSP90 inh confirm 76 | FLuc counter inactive
O=C(c1cc2c(c(-c3cccc(-c4ccncc4)c3)n1)[C@@H](CCO)N(C(=O)c1ccc3c(c1)OCO3)C2)N1CCOCC1	none (no result: HSF-1 act, HSP90 refold inh, EBV LMP1 NFkB, HSF1 inh)
CC(C)(C)NC(=O)NC(=O)COc1ccccc1C#N	HSP90 refold inh 17.8 | HSP90 inh confirm inactive | FLuc counter inactive
CN(C(=O)c1cccc(NC(=O)Cc2ccc(NC(=O)C3CCCN(C(=O)CCc4ccccc4)C3)cc2)c1)C1CC1 (stereo not given)	none (no result: HSF-1 act, HSP90 refold inh, HSF1 inh)
Cc1cn([C@H]2C[C@H](O)[C@@H](CNCc3ccc(F)c(N4CCOCC4)c3)O2)c(=O)[nH]c1=O	none (no result: HSF-1 act, HSP90 refold inh, HSF1 inh)
Cc1ccc2cc(/C=N/Nc3nc4ccccc4[nH]3)c(Cl)nc2c1	none
Cc1ccc(-c2csc(NC(=O)c3ccc(-c4ccccc4)cc3)n2)o1	TWEAK Fn14 block 67, HSP90 refold inh 37 | HSP90 inh confirm 36 | FLuc counter inactive
COc1cccc(/C=C/c2ccccn2)c1O	HSP90 refold inh 17 | HSP90 inh confirm 17 | FLuc counter 9.9
NC(=O)c1ccc[n+](CC(=O)c2ccc(Br)cc2)c1	none
CCc1nc2ccc(C(=O)O)cc2nc1CC	HSP90 refold inh 75, HSF1 inh -69 | HSP90 inh confirm 63 | FLuc counter 51
Cc1ccc(C(=O)CSc2ncnc3ccccc23)o1	none
Cc1nn(C)c(C)c1/C=C(/C(=O)C(C)(C)C)n1cncn1	none

Bioassay records as filed in PubChem BioAssay.
